Molecules are shown by their SMILES. This is part of a sample that, as a whole, favours compounds with a hit. Of some 83,000 tested, about 20% had one in any assay.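 The test compound was applied at a single concentration to cells in 96-well plates for 48 hours, and percent growth was recorded.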 Unmarked numbers belong to inactive results. Activity calls are given as the source filed them. The calls were made as follows: active = growth percent below 10; inactive = the rest.

Common to all, as to test: NCI-60 one-dose screen, 48 h (100 = growth as untreated, 0 = no growth, -100 = all killed)
One assay relates to RPMI-8226 leukemia. As to conditions: 10 µM unless noted.
Another assay has as its system OVCAR-8 ovarian. As to conditions: 10 µM unless noted.
A further assay has as its system OVCAR-5 ovarian. As to conditions: 10 µM unless noted.
Another assay relates to OVCAR-4 ovarian. As to conditions: 10 µM unless noted.
Another assay has as its system SK-OV-3 ovarian. As to conditions: 10 µM unless noted.
The subject of another assay is IGROV1 ovarian. As to conditions: 10 µM unless noted.
The test system of a further assay is OVCAR-3 ovarian. As to conditions: 10 µM unless noted.
The test system of another assay is NCI/ADR-RES ovarian. As to conditions: 10 µM unless noted.
A further assay deals with T-47D breast. As to conditions: 10 µM unless noted.
In a further assay the test system is BT-549 breast. As to conditions: 10 µM unless noted.
Another assay has as its system MDA-MB-435 melanoma. As to conditions: 10 µM unless noted.
Another assay deals with SW-620 colon. As to conditions: 10 µM unless noted.
The next assay has as its system MCF7 breast. As to conditions: 10 µM.
Another assay deals with HCT-116 colon. As to conditions: 10 µM unless noted.
The test system of another assay is HCC-2998 colon. As to conditions: 10 µM unless noted.
For the next assay, the system named is KM12 colon. As to conditions: 10 µM unless noted.
A further assay concerns HS 578T breast. As to conditions: 10 µM unless noted.

Take `Nc1ccc(C2c3ccccc3Oc3ccccc32)cc1`: the growth in the assay with RPMI-8226 leukemia is 94%; in the assay on OVCAR-8 ovarian, 102%; in the assay on OVCAR-5 ovarian it was 101%; in the assay on OVCAR-4 ovarian, 105%; in the assay with SK-OV-3 ovarian, 98.3%; in the assay with IGROV1 ovarian, 91.8%. The growth in the assay on OVCAR-3 ovarian is 96.4%; in the assay with NCI/ADR-RES ovarian it was 100%; in the assay on T-47D breast it was 84.1%; in the assay on BT-549 breast, 109%; in the assay with MDA-MB-435 melanoma it was 104%; with SW-620 colon, 101%. Further, the growth was 104% in the assay with MCF7 breast, 97.8% in the assay with HCT-116 colon, 117% in the assay with HCC-2998 colon and 103% in the assay on KM12 colon.

In the case of `CCn1c(Cc2ccccc2Nc2c(Cl)cccc2Cl)nnc1SCC(=O)NN1C(=O)/C(=C/c2cccc(OC)c2OC)SC1=S`, the growth in the assay on RPMI-8226 leukemia is 94.3%; in the assay with OVCAR-8 ovarian it was 99%; in the assay with OVCAR-5 ovarian it was 99.2%; in the assay with OVCAR-4 ovarian, 94.2%; with SK-OV-3 ovarian, 107%; in the assay with OVCAR-3 ovarian it was 108%. Further, the growth is 94.7% in the assay on HS 578T breast; 104% in the assay on NCI/ADR-RES ovarian; 86% with T-47D breast; 109% in the assay on BT-549 breast; 103% in the assay with MDA-MB-435 melanoma; 106% with SW-620 colon. Besides, the growth was 99.1% with MCF7 breast, 109% in the assay on HCT-116 colon, 115% with HCC-2998 colon and 102% with KM12 colon.

`O=C1/C=C/[C@@H](O)[C@@H]2C[C@@H](O)C[C@H]2/C=C/CCCCO1`: the growth in the assay on RPMI-8226 leukemia is -39.2% (active); with OVCAR-8 ovarian, 12.5%; in the assay on OVCAR-5 ovarian it was 36.6%; in the assay on OVCAR-4 ovarian, 20.9%; in the assay with SK-OV-3 ovarian, 13%; with OVCAR-3 ovarian, -31.3% (active). The growth was 23.3% in the assay with HS 578T breast; 9.26% (active) with NCI/ADR-RES ovarian; -11.1% (active) in the assay with T-47D breast; 45.3% in the assay with BT-549 breast; 23.5% in the assay on MDA-MB-435 melanoma; -33.7% (active) in the assay on SW-620 colon. In addition, the growth was -48% (active) in the assay on MCF7 breast, 0.136% (active) in the assay on HCT-116 colon, 6.82% (active) with HCC-2998 colon and -51.1% (active) in the assay with KM12 colon.

Regarding `O=c1oc2ccc(Cl)cc2c(=O)n1-c1cc(C(F)(F)F)cc(C(F)(F)F)c1`, the growth is -26% (active) in the assay on RPMI-8226 leukemia; 7.66% (active) in the assay with OVCAR-8 ovarian; 25.2% in the assay on OVCAR-5 ovarian; 18.1% with OVCAR-4 ovarian; -10.6% (active) with SK-OV-3 ovarian; 16% with IGROV1 ovarian. In addition, the growth is -15.1% (active) with HS 578T breast; -9.71% (active) with T-47D breast; -4.47% (active) in the assay on MDA-MB-435 melanoma; 6.78% (active) with SW-620 colon; 2.18% (active) in the assay on MCF7 breast; -12.7% (active) with HCT-116 colon. The growth was 5.83% (active) in the assay with HCC-2998 colon and -31.5% (active) with KM12 colon.

Take `Nc1n[nH]c2ccc([C@@H]3Nc4ccc5[nH]ncc5c4[C@H]4[C@H]5CCC(C5)[C@H]43)cc12`: the growth in the assay on RPMI-8226 leukemia was 17.4%; with OVCAR-8 ovarian, 24.3%; in the assay on OVCAR-5 ovarian it was 34.9%; in the assay on OVCAR-4 ovarian it was 47.6%; with SK-OV-3 ovarian, 50.6%; with IGROV1 ovarian, 24.2%. Besides, the growth with HS 578T breast was 5.8% (active); with NCI/ADR-RES ovarian, 5.44% (active); with T-47D breast, 73.6%; in the assay on MDA-MB-435 melanoma, -7.49% (active); in the assay on SW-620 colon it was 22.2%; in the assay on MCF7 breast, 18.7%. Also, the growth in the assay with HCT-116 colon is 9.49% (active); in the assay on HCC-2998 colon it was 26.2%; with KM12 colon it was 11.5%.

In the case of `O=c1oc2ccc(Cl)cc2c(=O)n1-c1ccc(Cl)cc1F`, the growth was -28.5% (active) with RPMI-8226 leukemia; 8.62% (active) with OVCAR-8 ovarian; 24.6% in the assay on OVCAR-5 ovarian; 11% in the assay on OVCAR-4 ovarian; -2.36% (active) with SK-OV-3 ovarian; 14.3% with IGROV1 ovarian. Further, the growth in the assay with OVCAR-3 ovarian is 5.29% (active); in the assay on HS 578T breast, -5.3% (active); with T-47D breast it was -12% (active); with MDA-MB-435 melanoma, -5.48% (active); in the assay on SW-620 colon, 9.15% (active); in the assay with MCF7 breast, 0.727% (active). In addition, the growth in the assay on HCT-116 colon was 2.58% (active); with HCC-2998 colon, 10.7%; in the assay on KM12 colon it was -9.11% (active).

Consider `C#CCn1cc(C=C2C(=O)N(C)C(=O)N(C)C2=O)c2cc(Cl)ccc21`, for which the growth in the assay with RPMI-8226 leukemia is 105%; with OVCAR-8 ovarian it was 107%; with OVCAR-5 ovarian, 108%; with OVCAR-4 ovarian, 109%; with SK-OV-3 ovarian, 115%; in the assay on IGROV1 ovarian, 102%. For the same molecule, the growth in the assay on HS 578T breast is 91.4%; in the assay on NCI/ADR-RES ovarian, 107%; in the assay with T-47D breast it was 112%; in the assay with BT-549 breast, 116%; in the assay on MDA-MB-435 melanoma it was 103%; in the assay with SW-620 colon, 99.5%. The growth in the assay with MCF7 breast is 100%; in the assay with HCT-116 colon, 109%; with HCC-2998 colon, 112%; with KM12 colon, 104%.

As for `CCOC(=O)C1(C(=O)OCC)N=C(c2ccccc2)C=C1c1ccccc1`, the growth with RPMI-8226 leukemia is 61.6%; in the assay on OVCAR-8 ovarian it was 87.2%; in the assay on OVCAR-5 ovarian it was 97.8%; with OVCAR-4 ovarian it was 81.6%; with SK-OV-3 ovarian, 105%; in the assay on IGROV1 ovarian it was 92.4%. Further, the growth with HS 578T breast was 94.9%; in the assay on NCI/ADR-RES ovarian, 76.5%; with T-47D breast it was 62.2%; in the assay with BT-549 breast, 97.9%; in the assay with MDA-MB-435 melanoma, 103%; in the assay with SW-620 colon, 93.3%. Moreover, the growth in the assay with MCF7 breast was 79.5%; with HCT-116 colon it was 78.4%; with HCC-2998 colon, 105%; with KM12 colon it was 93.6%.

Turning to `COc1cc(CNC(=O)c2ccsc2Nc2ccnc(C(F)(F)F)c2)ccc1O`, the growth in the assay on RPMI-8226 leukemia was 91%; in the assay with OVCAR-8 ovarian, 102%; with OVCAR-5 ovarian it was 107%; in the assay with OVCAR-4 ovarian, 105%; in the assay on SK-OV-3 ovarian it was 97.3%; with OVCAR-3 ovarian, 105%. In addition, the growth in the assay on HS 578T breast is 104%; in the assay on NCI/ADR-RES ovarian, 95.4%; in the assay on T-47D breast it was 98.7%; in the assay with BT-549 breast, 103%; with MDA-MB-435 melanoma, 101%; with SW-620 colon it was 100%. The growth in the assay on MCF7 breast was 113%; with HCT-116 colon it was 101%; in the assay with HCC-2998 colon it was 109%; in the assay on KM12 colon it was 104%.

Regarding `O=C(NC(=S)Nc1cccc(NC(=S)NC(=O)c2ccccc2)c1)c1ccccc1`, the growth in the assay with RPMI-8226 leukemia was 80.9%; in the assay with OVCAR-8 ovarian, 31.6%; in the assay with OVCAR-5 ovarian it was 116%; with OVCAR-4 ovarian it was 16.4%; with SK-OV-3 ovarian, 44.1%; with IGROV1 ovarian, 69.1%. Besides, the growth in the assay with OVCAR-3 ovarian is 65.1%; in the assay with HS 578T breast it was 18.7%; in the assay with T-47D breast, 54.6%; in the assay with BT-549 breast, 58.4%; in the assay on MDA-MB-435 melanoma, 61.4%; with SW-620 colon, 74.6%. Further, the values for the growth in the assay on MCF7 breast, in the assay with HCT-116 colon and in the assay on KM12 colon were 58.3%, 67.2% and 68%, respectively.
